Molecules are shown by their SMILES. Values joined by “and” are separate entries in the source; they are usually repeats but may differ in a detail not shown here. Equal values may be shown once. Inconclusive results are not listed. Some compounds were tested as several samples or in several runs, with calls that do not always agree. Active and inactive are the calls of the source. Calls come from the whole dose curve; as a rule, active = well fitted curve in the direction sought with a large enough effect; inconclusive = small, poorly fitted or top-dose-only effect, or another doubt; inactive = no such curve, though single readings can be large; an effect the other way counts as inactive or inconclusive. Numbered stars: 1 amine (or outer) side, 2 acyl side, 3 side chain; on linkers, the order of the positions; unused ones are H or OH. Bridge positions count the residues as written; N and C are the ends. Square brackets hold non-standard residues; d marks the D form. Peptide text beside a SMILES is read from it. I, II: the chains in the order shown. Actinocin(9to1) = Cc1c2oc3c(C)ccc(C(=O)[*:1])c3nc-2c(C(=O)[*:2])c(N)c1=O; NMeV = CN[CH](C(=O)O)C(C)C; Sar = CNCC(=O)O

The nature of experiment [1]: Viability qHTS for spleen associated tyrosine kinase inhibitor (SYKi) naive MV4-11 cells (AID 1963823). Note: nearly all actives have a fitted effect of over 40% in size. Note: potency is the fitted concentration of half-maximal effect. The method in brief:
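CellTiter-Glo luminescence, 10 min room-temperature incubation, gave viability. Cells: naive MV4-11 (500/well), treated 72 hr at 37 C, 5% CO2.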
On the technique in general: In qHTS, concentration-response curves come from the screen itself.

The nature of experiment [2]: Viability qHTS for spleen associated tyrosine kinase inhibitor (SYKi) drug resistant MV4-11 cells (AID 1963824). Note: nearly all actives have a fitted effect of over 35% in size. Note: potency is the fitted concentration of half-maximal effect. The method in brief: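 CellTiter-Glo luminescence, read 10 min after reagent addition, reports viability after a 72 hr compound exposure. Cells are an MV4-11 line made resistant to SYK inhibition, seeded at 500 per well onto compound-containing plates.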
A short description of experiment [3]: Quantitative highthroughput screen to assess conditional lethalithy of NOMO1 cells grown in RPMI1640 with untreated serum (RPMI+s) (AID 1963876).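 For Viability: 100% = DMSO wells and 0% = empty wells without cells.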 Note: nearly all actives have a fitted effect of over 35% in size. Note: potency is the fitted concentration of half-maximal effect. The method in brief: (§1)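 Each medium arm—HPLM with 10% dialyzed FBS, or RPMI1640 with 5 mM glucose and 10% untreated or dialyzed FBS—was screened against an 11-point, 3-fold compound titration for 48 h at 37 °C, with CellTiter-Glo luminescence as endpoint.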

Experiment [4] can be described thus: Quantitative highthroughput screen to assess conditional lethalithy of NOMO1 cells grown in RPMI1640 with dialyzed fetal bovine serum (RPMI+ds) (AID 1963877).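 For Viability: series mostly up to about 46 µM; 100% = DMSO control wells and 0% = empty wells.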 Note: nearly all actives have a fitted effect of over 30% in size. Note: potency is the fitted concentration of half-maximal effect. The gist of the method: as §1
The nature of experiment [5]: Quantitative highthroughput screen to assess conditional lethalithy of NOMO1 cells grown in Human Plasma-Like Medium with dialyzed fetal bovine serum (HPLM+ds) (AID 1963878).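 For Viability: 100% = DMSO wells and 0% = empty wells on each plate.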 Note: nearly all actives have a fitted effect of over 35% in size. Note: potency is the fitted concentration of half-maximal effect. The gist of the method:
as §1

Experiment [6] is described as follows: Quantitative highthroughput screen to assess conditional lethalithy of P12 Ichikawa cells grown in Human Plasma-Like Medium with dialyzed fetal bovine serum (HPLM+ds) (AID 1963879). For Viability: series mostly up to about 46 µM. Note: nearly all actives have a fitted effect of over 35% in size. Note: potency is the fitted concentration of half-maximal effect. The conditions noted are these: Potency: viability. The gist of the method: as §1
Experiment [7] is described as follows: Quantitative highthroughput screen to assess conditional lethalithy of P12 Ichikawa cells grown in RPMI1640 with dialyzed fetal bovine serum (RPMI+ds) (AID 1963880).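 For Viability: 100% = DMSO wells and 0% = empty wells on each plate.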 Note: nearly all actives have a fitted effect of over 35% in size. Note: potency is the fitted concentration of half-maximal effect. The conditions noted are these: Potency: P12-Ichikawa viability. The gist of the method: as §1
Experiment [8] in a line: Quantitative highthroughput screen to assess conditional lethalithy of P12 Ichikawa cells grown in RPMI1640 with untreated serum (RPMI+s) (AID 1963881).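 For Viability: series mostly up to about 46 µM; 100% = DMSO wells and 0% = empty wells without cells.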 Note: nearly all actives have a fitted effect of over 35% in size. Note: potency is the fitted concentration of half-maximal effect. The conditions noted are these: Potency: viability. The method in brief: as §1
Experiment [9] in a line: Quantitative highthroughput screen to assess conditional lethalithy of SEM cells grown in Human Plasma-Like Medium with dialyzed fetal bovine serum (HPLM+ds) (AID 1963882). For Viability: series mostly up to about 46 µM. Note: nearly all actives have a fitted effect of over 35% in size. Note: potency is the fitted concentration of half-maximal effect. The gist of the method:
as §1

Experiment [10] can be described thus: Quantitative highthroughput screen to assess conditional lethalithy of SEM cells grown in RPMI1640 with dialyzed fetal bovine serum (RPMI+ds) (AID 1963884). The gist of the method:
as §1

Experiment [11] is described as follows: Quantitative highthroughput screen to assess conditional lethalithy of SEM cells grown in RPMI1640 with unreated serum (RPMI+s) (AID 1963883).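 For Viability: 100% = DMSO wells and 0% = empty wells without cells.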 Note: nearly all actives have a fitted effect of over 35% in size. Note: potency is the fitted concentration of half-maximal effect. The gist of the method:
as §1

Experiment [12] in a line: Cellular viability qHTS for adrenocortical cancer (ACC) cell line SW-13 (AID 1963989).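 For activity (max response): cells grown in serum-free medium with ITS supplement; % is set by controls: 0 for no effect and ±100 for the full control effect.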 Note: nearly all actives have a fitted effect of over 65% in size. Note: potency is the fitted concentration of half-maximal effect. The conditions noted are these: SW-13 ACC cells viability, CellTiter-Glo, 48 h; activity (max response): stronger effect = lower value. The method in brief:
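48 h treatment, SW-13 in ITS/DMEM serum-free; doses up to 46 uM; readout CellTiter-Glo luminescence; curve fit four-parameter logistic.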

Experiment [13] in a line: Cellular viability qHTS for adrenocortical cancer (ACC) cell line NCI-H295R (AID 1963990). Note: nearly all actives have a fitted effect of over 60% in size. Note: potency is the fitted concentration of half-maximal effect. The gist of the method: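 Compound titrations (up to 46 uM final) are applied to NCI-H295R cultures for 48 h at 37C. Viable cell number is estimated by CellTiter-Glo signal, normalised to DMSO and doxorubicin controls.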

Take `COc1ccccc1OCCNCC(O)COc1cccc2[nH]c3ccccc3c12` (configuration not stated): the Potency in experiment [1] was 13.3 µM (active); in experiment [2], 11.9 µM (active). For the same compound, the Potency entry in experiment [3], in experiment [4], in experiment [5], in experiment [6], in experiment [7] and in [8] was “inactive” throughout. In addition, the Potency result in experiment [9] and in experiment [10] was “inactive” in each case.

`CCn1c(C(=O)N(C2CC2)C2CC2)cc2c3c(ncn3C)c(Nc3cc(C)n(C)n3)nc21`: the Potency in [1] is 1.03 µM (active) and 1.48 µM (active); in experiment [2], 2.31 µM (active) and 3.72 µM (active); in [11], 20.9 µM (active). Further, the Potency entry in [3], in [4], in [5], in experiment [6], in experiment [7] and in experiment [8] was “inactive” in each case. Besides, the activity (max response) in experiment [12] is -6.84% (inactive).

Regarding `Cc1c(C(=O)Nc2ccc(N3C[C@@H](C)O[C@@H](C)C3)nc2)cccc1-c1ccc(OC(F)(F)F)cc1`, the Potency result in [1] is “inactive and 16.6 µM (active)”; in experiment [2] it was “inactive and 7.42 µM (active)”; in [3], 5.26 µM (active); in experiment [4], 11.8 µM (active); in experiment [5], 3.32 µM (active); in experiment [6], 2.35 µM (active). Moreover, the Potency in [7] is 4.18 µM (active); in experiment [8], 4.18 µM (active); in experiment [11], 1.48 µM (active); in [13], 10 µM (active). Besides, the activity (max response) in experiment [12] is -4.43% (inactive).

Consider `C=C(C)[C@@H]1CC[C@]2(C)CC[C@]3(C)[C@H](CC[C@@H]4[C@@]5(C)CC[C@H](O)C(C)(C)[C@H]5CC[C@]43C)[C@@H]12`, for which the Potency result in experiment [1], in experiment [2], in [3], in experiment [4], in experiment [5] and in [6] was “inactive” in each case. The Potency entry in experiment [7], in [8], in experiment [9], in experiment [10] and in experiment [13] was “inactive” each time. Also, the activity (max response) in experiment [12] is 4.74% (inactive).

Turning to `CCCCCCCCc1ccc(CCC(N)(CO)CO)cc1`, the Potency in experiment [1] is 5.17 µM (active); in experiment [2] it was 4.61 µM (active); in experiment [3], 18.7 µM (active); in [4] it was 23.5 µM (active); in [5], 14.8 µM (active); in experiment [6], 23.5 µM (active). The Potency in experiment [7] was 18.7 µM (active); in [8] it was 18.7 µM (active); in experiment [9], 23.5 µM (active); in experiment [12], 17.8 µM (active); in experiment [13] it was 7.08 µM (active).

On to `Cc1c(-c2ccnn2C)cc(C(=O)NCc2ccc(S(C)(=O)=O)cn2)c(=O)n1-c1cccc(C(F)(F)F)c1`, for which the Potency entry in experiment [1], in experiment [2], in experiment [3], in [4], in experiment [5] and in [6] was “inactive” each time. In addition, the Potency entry in experiment [7], in experiment [8], in experiment [11], in experiment [10] and in experiment [13] was “inactive” throughout. Also, the activity (max response) in [12] was 5.26% (inactive).

As for `Nc1ccccc1NC(=O)c1ccc(CNc2nccc(-c3cccnc3)n2)cc1`, the Potency in [1] is 0.291 µM (active); in experiment [2], 0.231 µM (active); in experiment [3], 2.64 µM (active); in experiment [4], 2.35 µM (active); in [5], 2.35 µM (active); in experiment [6] it was 2.09 µM (active). The Potency is 2.35 µM (active) in experiment [7]; 2.09 µM (active) in [8]; 0.743 µM (active) in [9]; 0.833 µM (active) in [11]; 3.98 µM (active) in experiment [12]; 0.355 µM (active) in experiment [13].

For `CC1CNc2c(cccc2S(=O)(=O)N[C@@H](CCCN=C(N)N)C(=O)N2CC[C@@H](C)C[C@@H]2C(=O)O)C1` (some centres not stated), the Potency result in experiment [1], in experiment [2], in experiment [3], in experiment [4], in experiment [5] and in experiment [6] was “inactive” each time. Also, the Potency result in experiment [7], in experiment [8], in experiment [11], in experiment [10] and in experiment [13] was “inactive” each time. For the same compound, the activity (max response) in experiment [12] was -14.2% (inactive).

Consider `Cc1ncc([N+](=O)[O-])n1CCO`, for which the Potency result in [1], in experiment [2], in experiment [3], in [4], in experiment [5] and in [6] was “inactive” in each case. For the same compound, the Potency entry in experiment [7], in [8], in experiment [9], in experiment [11] and in experiment [13] was “inactive” in each case. The activity (max response) in experiment [12] is -0.254% (inactive).

In the case of `NC[C@H](O)c1ccc(O)c(O)c1`, the Potency entry in [1], in experiment [2], in [3], in experiment [4], in experiment [5] and in experiment [6] was “inactive” throughout. Also, the Potency entry in experiment [7], in experiment [8], in experiment [11], in experiment [10] and in experiment [13] was “inactive” each time. Also, in experiment [12], the activity (max response) was -12.7% (inactive) and 7.51% (inactive).

In the case of `CC[C@@H]([C@H](C)O)n1ncn(-c2ccc(N3CCN(c4ccc(OCC5CO[C@@](Cn6cncn6)(c6ccc(F)cc6F)C5)cc4)CC3)cc2)c1=O` (some centres not stated), the Potency in [1] was 5.9 µM (active); in experiment [2] it was 4.17 µM (active). For the same compound, the Potency entry in experiment [3], in experiment [4], in experiment [5], in [6], in [7] and in experiment [8] was “inactive” throughout. Further, the Potency entry in [11], in [10] and in [13] was “inactive” throughout. Moreover, the activity (max response) in [12] was -5.54% (inactive).

With `CCOC(=O)Nc1ccc(NCc2ccc(F)cc2)nc1N`, the Potency was 14.8 µM (active) in experiment [1] and 16.6 µM (active) in experiment [2]. The Potency result in experiment [3], in [4], in experiment [5], in experiment [6], in [7] and in experiment [8] was “inactive” each time. For the same compound, the Potency result in [9], in experiment [10] and in experiment [13] was “inactive” throughout. In addition, the activity (max response) in experiment [12] is -9.42% (inactive).

For `Cc1c2oc3c(C)ccc(C(=O)NC4C(=O)NC(C(C)C)C(=O)N5CCCC5C(=O)N(C)CC(=O)N(C)C(C(C)C)C(=O)OC4C)c3nc-2c(C(=O)NC2C(=O)NC(C(C)C)C(=O)N3CCCC3C(=O)N(C)CC(=O)N(C)C(C(C)C)C(=O)OC2C)c(N)c1=O` (configuration not stated) (I: TVP[Sar][NMeV] / II: TVP[Sar][NMeV]; ester I:1-I:C, II:1-II:C; linker I:N-II:N via Actinocin(9to1); configuration not given here), the Potency in experiment [1] is 0.0014 µM (active); in experiment [2], 0.001 µM (active); in experiment [12], 0.009 µM (active); in experiment [13], 0.802 µM (active). Besides, the Potency entry in experiment [3], in experiment [4], in [5], in experiment [6], in experiment [7] and in experiment [8] was “inactive” in each case. Further, the Potency entry in experiment [11] and in experiment [10] was “inactive” throughout.

As to `O=C(O)C1CCCN(CCC=C(c2ccccc2)c2ccccc2)C1` (configuration not stated), the Potency entry in experiment [1], in [2], in experiment [3], in [4], in experiment [5] and in experiment [6] was “inactive” in each case. Further, the Potency entry in experiment [7], in experiment [8], in experiment [9], in [10] and in [13] was “inactive” each time. For the same compound, in experiment [12], the activity (max response) is -5.26% (inactive).

Values taken from PubChem BioAssay (NCATS).
